From PubChem BioAssay
PLCb3 inh: inhibitors of human phospholipase C beta3; Q01970; Purified PLC-beta3, fluorogenic substrate, fluorescence; inhibition, % at 12.2 µM; actives 0.18% (n = 370,000); AID 720704; in the data active = inhibition above about 11%
KLK7 zymogen act: activates the human kallikrein-7 zymogen; P49862; purified proKLK7, EDANS-DABCYL substrate fluorescence; 100% is mature enzyme control, 0% vehicle; activation, % at 7 µM; actives 0.9% (n = 370,000); AID 652039;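 active = activation above the mean of all tested compounds plus 3 SD, computed per campaign excluding outliers beyond control limits, cut at about 13% in these data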
Target sequence (P49862 whole entry, looked up): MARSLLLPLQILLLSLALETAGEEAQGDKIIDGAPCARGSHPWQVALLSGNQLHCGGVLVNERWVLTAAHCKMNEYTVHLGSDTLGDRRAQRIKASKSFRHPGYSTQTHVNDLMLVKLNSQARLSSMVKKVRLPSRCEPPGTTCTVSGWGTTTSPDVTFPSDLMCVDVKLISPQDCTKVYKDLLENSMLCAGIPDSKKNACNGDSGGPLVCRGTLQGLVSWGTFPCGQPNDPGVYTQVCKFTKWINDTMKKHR
PLC-gamma1 inh: blocks human PLC-gamma1 enzyme activity; P19174; inhibition, % at 12.2 µM; actives 0.84% (n = 370,000); purified PLC-gamma1, fluorogenic substrate, fluorescence; AID 720700; in the data active = inhibition above about 9.5%
ADAM10 inh: inhibits human ADAM10 | inhibition, % at 7 µM | recombinant ADAM10, EDANS/DABCYL FRET peptide cleavage, 3 h | O14672 | actives 0.62% (n = 370,000);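 active = inhibition above a per-campaign cutoff equal to the mean of compounds falling between control-based bounds plus 3 SD, cut at about 20% in these data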
ADAM17 inh: ADAM17 inhibition, QFRET primary screen | P78536 | inhibition, % at 6.95 µM | recombinant ADAM17, EDANS/DABCYL FRET peptide cleavage | actives 0.83% (n = 370,000);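 active = inhibition above the mean of compounds lying between control limits plus 3 SD, set per campaign, cut at about 8.5% in these data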
ADAM10 confirm: confirmation of inhibitors of human ADAM10; AID 743208; ADAM10 QFRET peptide cleavage, EDANS fluorescence; inhibition, % at 6.95 µM; shares compounds with ADAM10 inh; actives 1% (n = 2,100);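 active = inhibition above about 20% chosen separately for each screening run, limit read from the data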
ADAM17 ctr: inhibits human ADAM17 in ADAM10 exosite counter-screen; shares compounds with ADAM10 inh; inhibition, % at 6.95 µM; AID 743214; actives 0.5% (n = 2,100); ADAM17 QFRET peptide cleavage, EDANS fluorescence;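 active = mean triplicate inhibition above the solvent-only control wells' mean plus 3 SD, cut at about 12% in these data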
Each line names hits and unclear results; the compound was inactive in the other large screens (follow-up assays come after a bar, where shown). Hits are enriched below; roughly 2.9% of the tested compounds scored in any of these assays.

CCOc1ccc(-c2nnc(SCC(=O)NC(C)(C)C)nc2-c2ccc(OCC)c(OC)c2)cc1OC	ADAM10 inh 23.0 | ADAM10 confirm inactive | ADAM17 ctr inactive
C/C(CC(=O)Nc1ccc([N+](=O)[O-])cc1)=N/NC(=O)C1CC12CCC2 (stereo not drawn)	ADAM10 inh 20 | ADAM10 confirm inactive | ADAM17 ctr inactive
COC(=O)c1cc(-c2ccc(Oc3ccccc3)cc2)c(=O)n2c1CCC2	none
COc1ccc(S(=O)(=O)N(CC(=O)N2CCN(C)CC2)c2ccc(C)cc2)cc1Br	none
COc1ccc(N(C)C(=O)c2oc(=O)c3ccccc3c2-c2ccc(C)cc2)c(OC)c1	ADAM10 inh 21.8 | ADAM10 confirm inactive | ADAM17 ctr inactive
Nn1c(SCC(=O)Nc2ccc(F)cc2)nnc1C1CCCCC1	none
O=[N+]([O-])c1cc([N+](=O)[O-])c2c(=Nc3ccccc3)n(-c3ccccc3)n(O)c2c1	ADAM10 inh 25 | ADAM10 confirm inactive | ADAM17 ctr inactive
COc1cc(C(=S)N2CCCC2)ccc1OS(=O)(=O)c1ccc(NC(C)=O)cc1	none
CN1CCN(Cc2c(O)ccc3c(=O)c(Oc4ccccc4Cl)c(C(F)(F)F)oc23)CC1	none
CCOc1ccc(CNC(=S)N/N=C\c2ccc([N+](=O)[O-])cc2)cc1	none
O=C(/C=C/c1ccccc1)Nc1cccc(C(=O)NCCCCc2ccccc2)c1	none
Cc1c(C2(O)CCCCC2)[nH]c2ccc(C(F)(F)F)cc12	ADAM10 inh 20 | ADAM10 confirm inactive | ADAM17 ctr inactive
CCOC(=O)N1CCN(C(=O)C[C@H]2C[C@@]3(C(=O)OC)C(=C[C@H](C(C)C)O[C@@H]3C3CC3)N(Cc3ccco3)C2=O)CC1	none
CC(=O)Nc1ccc(S(=O)(=O)Oc2ccccc2N2CCCCC2)cc1	ADAM10 inh 22.6 | ADAM10 confirm inactive | ADAM17 ctr inactive
COc1ccc(-c2noc(C3CCCN(C(=O)Nc4ccc(Cl)cc4)C3)n2)cc1 (stereo not drawn)	none
CCc1nc2c(OCC3COc4ccccc4O3)cccn2c1N(C)C(=O)c1ccc(OC)cc1 (stereo not drawn)	none
COc1ccc2[nH]c(=O)c(CN(C(C)=O)c3ccc(C)c(C)c3)cc2c1	none
O=C1Nc2ccccc2C1=Nc1cccc([N+](=O)[O-])c1	none
CC(C)C[C@H](NC(=O)c1[nH]cnc1C(=O)Nc1ccc(CNC(=O)OC(C)(C)C)cc1)C(=O)OC(C)(C)C	ADAM10 inh 25, ADAM17 inh 9.1 | ADAM10 confirm 25 | ADAM17 ctr inactive
O=C(NCCc1ccccc1)OCc1cn(Cc2ccc(F)cc2)nn1	none
Cc1ccc2nc(-c3ccc(SCC(=O)N4CCc5ccccc54)nc3)[nH]c2c1	none
NC1=[N+](Cc2ccccc2)C(Cc2ccccc2)C2C(=C3CCCCC3n3c(=O)n(-c4ccccc4)c(=O)n32)N1 (stereo not drawn)	none
Oc1ccc(Br)cc1-c1nc2cnccn2c1NC1CCCCC1	none
O=C(Oc1cccc(NC(=O)c2ccco2)c1)c1cccc(S(=O)(=O)N2CCCCC2)c1	ADAM10 inh 20.7 | ADAM10 confirm inactive | ADAM17 ctr inactive
CC1=C(C#N)C(c2ccc(O)cc2)C2=C(CC(C)(C)CC2=O)N1 (stereo not drawn)	none
Cc1cc(S(=O)(=O)N2CCc3ccccc3C2)ccc1F	ADAM10 inh 22 | ADAM10 confirm inactive | ADAM17 ctr inactive
C[C@H]1C(=O)CC[C@@]23CCCN2C(=O)CCC[C@@H]13	none (no result: KLK7 zymogen act)
Cc1occc1-c1nnc(SCC(=O)N[C@@H]2CCc3ccccc32)n1-c1ccccc1	none
CCc1ccccc1N(CC(=O)NCc1ccco1)C(=O)CCC(=O)Nc1nccs1	ADAM10 inh 88.0 | ADAM10 confirm inactive | ADAM17 ctr inactive
C/C=C(\C)C(=O)N1CC2(CC(c3cccc(NC(=O)COc4ccc(Cl)cc4)c3)=NO2)C[C@@H]1C(N)=O (stereo partly drawn)	ADAM10 inh 85 | ADAM10 confirm inactive | ADAM17 ctr inactive
CC(=O)c1ccc(CCCCc2ccc(C(C)=O)cc2)cc1	none
O=C(CCc1ccc(S(=O)(=O)NCCc2ccccc2)cc1)N1CCN(Cc2ccc3c(c2)OCO3)CC1	ADAM10 inh 21 | ADAM10 confirm inactive | ADAM17 ctr inactive
COc1ccc(C(=O)N2CC3(CC(c4cccc(NC(=O)COc5ccc(Cl)cc5)c4)=NO3)C[C@@H]2C(N)=O)cc1 (stereo partly drawn)	ADAM10 inh 23 | ADAM10 confirm inactive | ADAM17 ctr inactive
O=C(CCc1ccc(S(=O)(=O)NC2CCCCC2)cc1)N(Cc1ccccc1)Cc1ccccc1	ADAM10 inh 21 | ADAM10 confirm inactive | ADAM17 ctr inactive
CCC[C@H]1[C@@H](NC(=O)C2CCC2)CC[C@@]23CCCN2C(=O)CCC[C@@H]13	none (no result: KLK7 zymogen act)
Cn1cccc1Cc1nnc(SCC(=O)Nc2ccccc2)n1-c1ccc(F)cc1	ADAM10 inh 79 | ADAM10 confirm inactive | ADAM17 ctr inactive
O=S(=O)(Nc1ccc2c(c1)OCCO2)c1ccc(Br)s1	ADAM10 inh 21 | ADAM10 confirm inactive | ADAM17 ctr inactive
COc1ccccc1NS(=O)(=O)c1cccc(NC(=O)Nc2ccc(Cl)cc2)c1	ADAM10 inh 56, ADAM17 inh 26 | ADAM10 confirm inactive | ADAM17 ctr inactive
O=C(NC(=S)Nc1ccccc1N1CCCC1)c1ccc(-c2cccc([N+](=O)[O-])c2)o1	ADAM10 inh 19.9 | ADAM10 confirm inactive | ADAM17 ctr inactive
CCN(c1ccccc1)S(=O)(=O)c1ccc(Cl)c(NC(=O)COC(=O)c2ccc(O)cc2)c1	ADAM10 inh 20 | ADAM10 confirm inactive | ADAM17 ctr inactive
CCCSc1nnc(-c2cccc(S(=O)(=O)N(C)C)c2)n1-c1cc(OC)ccc1OC	none
CC1(C(=O)NS(=O)(=O)c2ccc(Cl)s2)CCN1C(=O)Cc1ccc(-c2ccccc2)cc1 (stereo not drawn)	none
COc1ccccc1CCC(=O)N(C)CC(=O)Nc1ccc(Cl)c(C(F)(F)F)c1	ADAM10 inh 22 | ADAM10 confirm inactive | ADAM17 ctr inactive
O=C(NNC(=O)c1sc2ccccc2c1Cl)Nc1ccc(Cl)cc1	ADAM10 inh 20 | ADAM10 confirm inactive | ADAM17 ctr inactive
COc1ccc(C2C(C(=O)Nc3cccnc3)=C(C)Nc3nc(-c4cccs4)nn32)cc1OC (stereo not drawn)	ADAM10 inh 77 | ADAM10 confirm inactive | ADAM17 ctr inactive
